± gives the standard deviation.

What all share (test): peptide microarray binding signal (635 nm), min-max normalized on array (fraction of array maximum); higher = stronger binding
In experiment [1] the target is T1, HaloTag-ATRX ADD domain (163-292).
T1 chain: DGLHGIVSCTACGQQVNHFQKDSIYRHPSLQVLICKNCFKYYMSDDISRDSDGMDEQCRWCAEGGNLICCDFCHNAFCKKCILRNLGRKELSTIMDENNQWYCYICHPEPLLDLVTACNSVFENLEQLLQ
The gist of the method: (§1)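 An Axon GenePix 4000B scanned the arrays at 635 nm for signal and at 532 nm to catch misprints. Those arrays held histone 13-mer peptide–cellulose conjugates printed in triplicate on nitrocellulose with a Cy3 tracer, blocked overnight at 4°C and probed for 1 h at 4°C with biotin-labelled HaloTag reader fusions (10 nM to 1 μM) plus streptavidin-Alexa Fluor 647 or with rabbit histone antibodies (1:10,000 to 1:2,000) plus anti-rabbit Alexa 647. Each binding signal is a triplicate-spot mean intensity, scaled min-max within its library.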

Experiment [2] has as its target HaloTag-ING2 PHD (mouse Ing2 200-280). A digest of the protocol:
as §1

Experiment [3] concerns the target anti-H3K4me3 antibody ab8580. The gist of the method: as §1
Experiment [4] has as its target anti-H3K9me3 antibody ab8898. The gist of the method:
as §1

Where [5] appears, read: peptide region: H4 38-50, peptide modifications: H4K44me3, binder concentration: 1:2,000 dilution.
[6] abbreviates: peptide region: H4 38-50, peptide modifications: H4K44me3, binder concentration: 1:10,000 dilution.
Where [7] appears, read: peptide region: H4 38-50, peptide modifications: H4R45me2a, binder concentration: 1:2,000 dilution.
The mark [8] stands for this setting: peptide region: H4 38-50, peptide modifications: H4R45me2a, binder concentration: 1:10,000 dilution.
[9] abbreviates: peptide region: H4 53-65, binder concentration: 1:2,000 dilution.
Where [10] appears, read: peptide region: H4 53-65, binder concentration: 1:10,000 dilution.
The mark [11] stands for this setting: peptide region: H4 38-50, peptide modifications: H4K44me1 H4R45me2a, binder concentration: 1:2,000 dilution.
The mark [12] stands for this setting: peptide region: H4 38-50, peptide modifications: H4K44me1 H4R45me2a, binder concentration: 1:10,000 dilution.
Setting [13] is: peptide region: H4 38-50, peptide modifications: H4K44me1 H4R45me1, binder concentration: 1:2,000 dilution.
[14] abbreviates: peptide region: H4 38-50, peptide modifications: H4K44me1 H4R45me1, binder concentration: 1:10,000 dilution.

As to ARRGGVKRISGLI [H4 38-50 A R R G G V Kme3 R I S G L I], the “peptide microarray binding signal” value amounted to 0.00367 ± 6.4e-05 in experiment [1] (peptide region: H4 38-50, peptide modifications: H4K44me3, binder concentration: 50 nM); 0.00671 ± 0.00031 in experiment [1] (peptide region: H4 38-50, peptide modifications: H4K44me3, binder concentration: 500 nM); 0.00859 ± 9.7e-05 in experiment [2] (peptide region: H4 38-50, peptide modifications: H4K44me3, binder concentration: 10 nM); 0.0129 ± 0.00014 in experiment [2] (peptide region: H4 38-50, peptide modifications: H4K44me3, binder concentration: 100 nM); 0.00104 ± 4.6e-05 in experiment [3] (setting [5]); 0.0016 ± 2.7e-05 in experiment [3] (setting [6]). Further, the “peptide microarray binding signal” value in experiment [4] (setting [5]) came out at 0.0011 ± 0.0001; in experiment [4] (setting [6]), 0.00161 ± 5.6e-05.

For the molecule ARRGGVKRISGLI [H4 38-50 A R R G G V K Rme2a I S G L I], the “peptide microarray binding signal” value in experiment [1] (peptide region: H4 38-50, peptide modifications: H4R45me2a, binder concentration: 50 nM) was 0.00589 ± 0.00093; in experiment [1] (peptide region: H4 38-50, peptide modifications: H4R45me2a, binder concentration: 500 nM), 0.0275 ± 0.023; in experiment [2] (peptide region: H4 38-50, peptide modifications: H4R45me2a, binder concentration: 10 nM), 0.0152 ± 0.0026; in experiment [2] (peptide region: H4 38-50, peptide modifications: H4R45me2a, binder concentration: 100 nM) it was 0.024 ± 0.0022; in experiment [3] (setting [7]) it was 0.00185 ± 3.4e-05; in experiment [3] (setting [8]), 0.00468 ± 0.0014. Moreover, the “peptide microarray binding signal” value turned out to be 0.00134 ± 0.00014 in experiment [4] (setting [7]) and 0.00144 ± 7.5e-05 in experiment [4] (setting [8]).

ETRGVLKVFLENV [H4 53-65 E T R G V L K V F L E N V]: the “peptide microarray binding signal” value in experiment [1] (peptide region: H4 53-65, binder concentration: 50 nM) turned out to be 0.00282 ± 3.2e-05; in experiment [1] (peptide region: H4 53-65, binder concentration: 500 nM), 0.003334 ± 2.5e-05; in experiment [2] (peptide region: H4 53-65, binder concentration: 10 nM), 0.00639 ± 0.00028; in experiment [2] (peptide region: H4 53-65, binder concentration: 100 nM), 0.00461 ± 7.6e-05; in experiment [3] (setting [9]) it was 0.00121 ± 3.5e-05; in experiment [3] (setting [10]) it was 0.00188 ± 3.5e-05. The “peptide microarray binding signal” value in experiment [4] (setting [9]) amounted to 0.00068 ± 1e-05; in experiment [4] (setting [10]), 0.001211 ± 1.2e-05.

In the case of ARRGGVKRISGLI [H4 38-50 A R R G G V Kme Rme2a I S G L I], the “peptide microarray binding signal” value in experiment [1] (peptide region: H4 38-50, peptide modifications: H4K44me1 H4R45me2a, binder concentration: 50 nM) turned out to be 0.0254 ± 0.0015; in experiment [1] (peptide region: H4 38-50, peptide modifications: H4K44me1 H4R45me2a, binder concentration: 500 nM) it was 0.016 ± 0.00078; in experiment [2] (peptide region: H4 38-50, peptide modifications: H4K44me1 H4R45me2a, binder concentration: 10 nM) it was 0.0305 ± 0.00031; in experiment [2] (peptide region: H4 38-50, peptide modifications: H4K44me1 H4R45me2a, binder concentration: 100 nM), 0.0275 ± 0.00071; in experiment [3] (setting [11]), 0.00417 ± 0.00012; in experiment [3] (setting [12]) it was 0.00987 ± 0.00037. Besides, the “peptide microarray binding signal” value in experiment [4] (setting [11]) came to 0.00331 ± 7.1e-05; in experiment [4] (setting [12]), 0.00974 ± 0.0007.

For the molecule ARRGGVKRISGLI [H4 38-50 A R R G G V Kme Rme I S G L I], the “peptide microarray binding signal” value in experiment [1] (peptide region: H4 38-50, peptide modifications: H4K44me1 H4R45me1, binder concentration: 50 nM) turned out to be 0.0377 ± 0.00093; in experiment [1] (peptide region: H4 38-50, peptide modifications: H4K44me1 H4R45me1, binder concentration: 500 nM), 0.0199 ± 0.00027; in experiment [2] (peptide region: H4 38-50, peptide modifications: H4K44me1 H4R45me1, binder concentration: 10 nM), 0.0751 ± 0.0022; in experiment [2] (peptide region: H4 38-50, peptide modifications: H4K44me1 H4R45me1, binder concentration: 100 nM), 0.031 ± 0.0006; in experiment [3] (setting [13]) it was 0.00727 ± 0.00021; in experiment [3] (setting [14]), 0.02163 ± 0.00021. Besides, the “peptide microarray binding signal” value in experiment [4] (setting [13]) amounted to 0.0055 ± 9.8e-05; in experiment [4] (setting [14]), 0.02058 ± 0.00019.

The values above are taken from the supplement of paper PMC4022240.
